High-throughput results (PubChem)
IL1B secr inh = inflammasome signaling inhibition, IL-1 beta readout; THP-1 LPS/ATP IL-1B secretion, AlphaLISA, 16 h; stronger effect = lower value; activity change, % at 57.5 µM; hit rate 4.7% among 360,000; AID 743279; in the data active = activity change below about -50%; inconclusive = mostly about -30% to -49%
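Secreted IL-1B measured by AlphaLISA bead assay after 16 h compound exposure of THP-1 cells; compounds (final up to 57.5 uM) added 1 h before LPS (250 ng/mL) and ATP (1.25 mM) stimulation; lower signal means less secretion.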
uPA surface inh = cell surface uPA generation inhibition | cell surface uPA generation assay, qHTS | Potency, µM (titrated, usually from 38.3 µM), for the others: top-dose activity change, negative = inhibition, actives largely listed as inhibitors | hit rate 0.31% among 330,000; active = well fitted inhibition curve with a large enough effect; inconclusive = small, poorly fitted or top-dose-only effect; inactive = no such curve, though single readings can be large or run the other way; tested in mouse RAW 264.7 cells; also: potency is read from the fitted curve at half-maximal effect; nearly all actives have a fitted effect of over 55% in size
HT1080 IDH1KD tx = kills HT-1080 cells with IDH1 knockdown. HT-1080 IDH1 knockdown viability, ATP luminescence, 48 h. Potency, µM (doses to about 46.1 µM), for the others: at the top dose activity, negative = toxicity, actives largely listed as cytotoxic. hit rate 2% among 360,000;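 also: potency is read from the fitted curve at half-maximal effect; 0% = DMSO wells and -100% = cell-free medium wells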
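Knockdown cells (IDH1KD HT-1080) received compounds 2 h after plating at 750 cells/well and were kept 48 h at 37 °C in 5% FBS RPMI. A CellTiter-Glo luminescence read gave % activity for curve fitting.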
DT40 TDP1 no CPT = qHTS for Inhibitors of human tyrosyl-DNA phosphodiesterase 1 (TDP1): qHTS in cells in absence of CPT; DT40 Tdp1-/- hTDP1 cells, no CPT, ATP luminescence, 48 h; Potency, µM (series often up to 46.2 µM), without a hit: at the highest dose activity change, negative = growth inhibition, usual class: inhibitors; hit rate 15% among 420,000; AID 686978, 2013; also: potency is read from the fitted curve at half-maximal effect; nearly all actives have a fitted effect of over 55% in size
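Stably hTDP1-transfected Tdp1-null chicken DT40 cells were treated with library compounds minus camptothecin and grown for at least 48 hr at 37 °C, after which cellular ATP was quantified by luminescence.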
TDP1 cell CPT = DT40-hTDP1 cell growth loss with CPT | Potency, µM (highest dose often 46.2 µM), for the others: top-dose activity change, negative = growth inhibition, hits mostly inhibitors | chicken DT40 Tdp1-/-;hTDP1 cells + 20 nM CPT, ATP luminescence, 48 h | hit rate 12% among 420,000 | AID 686979; also: potency is read from the fitted curve at half-maximal effect; nearly all actives have a fitted effect of over 55% in size
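Cell growth measured by CellTiter-Glo luminescence after a minimum 48 h, 37 C compound exposure with 20 nM CPT in Tdp1-knockout DT40 cells stably expressing hTDP1, seeded 400/well; qHTS titration format.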
HT1080-NT tox = kills 2HG-producing HT-1080-NT fibrosarcoma cells; HT-1080-NT fibrosarcoma viability, CellTiter-Glo ATP luminescence, 48 h; Potency, µM (series often up to 46.1 µM), without a hit: top-dose activity, negative = less viability, most hits filed as cytotoxic; hit rate 1.6% among 360,000; AID 686970;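 also: NT is the 2HG producing partner of a matched IDH1 knockdown line; potency is read from the fitted curve at half-maximal effect; 0% = DMSO-treated cells and -100% = media-only wells without cells; nearly all actives have a fitted effect of over 55% in size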
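Luminescent CellTiter-Glo readout after 48 hours of compound exposure at 37 degrees C defined viability of HT-1080-NT cells. Activity was normalized to DMSO wells and cell-free media wells; concentration-response curves were fitted and assigned curve classes.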
* marks the source's active call; other numbers are inactive results; ? = inconclusive; . = not tested or not shown. Hits are enriched below; roughly 19% of the tested compounds scored in any of these assays. Unless noted, calls follow the shape of the dose curve; as a rule, active = well fitted curve in the direction sought with a large enough effect; inconclusive = small, poorly fitted or top-dose-only effect, or another doubt; inactive = no such curve, though single readings can be large; an effect the other way counts as inactive or inconclusive. Unless noted, % is scaled to controls: 0 for no effect and ±100 for the full control effect.

SMILES | IL1B secr inh | uPA surface inh | HT1080 IDH1KD tx | DT40 TDP1 no CPT | TDP1 cell CPT | HT1080-NT tox
Cc1cc(C)n(-c2ccccc2C#N)n1 | -6.2 | -3.3% | 2.8% | -3.2% | 7.8% | 9.6%
COc1ccc(C(=O)CC(=O)C(=O)Nc2cccc(F)c2)cc1 | -9.6 | -6.0% | -21.5% | 14.6µM* | ? | -8.4%
O=[N+]([O-])c1cncc([N+](=O)[O-])c1Nc1cccc(O)c1 | -18.4 | 10µM* | -15.5% | 4.11µM* | 5.17µM* | -21.8%
CCOC(=O)C(C)Sc1nnc2ccc3ccccc3n12 (configuration not stated) | . | . | . | ? | -0.7% | .
CC(C)(C)[C@H]1C=C(C(=O)NCc2nc3ccccc3[nH]2)O[C@@H](OCc2ccc(CO)cc2)C1 | -0.8 | 4.2% | -0.7% | ? | 20.6µM* | -3.6%
CCOC(=O)c1nc(S(C)(=O)=O)ncc1Cl | -98.3* | ? | 6.31µM* | 3.66µM* | 4.11µM* | 8.91µM*
CCCCC(Sc1nc2cc3c(cc2c(=O)n1CCCC(=O)NCc1ccc(OC)cc1)OCO3)C(=O)OCC (configuration not stated) | . | . | . | 4.61µM* | 4.61µM* | .
Cc1ccc(NC(=O)Cn2c(=O)n(CCC(=O)NCc3ccccc3Cl)c(=O)c3ccccc32)cc1 | . | . | . | 20.6µM* | 16.4µM* | .
COc1cc2c(NC3CCN(C)CC3)nc(N3CCCN(C)CC3)nc2cc1OCC1CCNCC1 | . | . | . | -14.4% | -3.5% | .
CCc1ccc(CN(C)C(=O)c2ccc3c(c2)OCCO3)cc1 | 18.4 | 2.3% | 2.0% | -1.3% | -8.8% | 9.4%
COc1ccc(S(=O)(=O)N2CCN(c3ccc(F)cc3)CC2)cc1C(=O)N1CCOCC1 | -0.7 | -0.3% | 6.6% | -12.9% | -21.4% | -12.8%
COC(=O)[C@]12CCCCC=C1N(Cc1ccc3c(c1)OCO3)C(=O)[C@H](CC(=O)NCc1ccc(C)o1)C2 | -13.6 | . | 1.3% | ? | ? | -4.4%
CCN(CC(=O)Nc1ccc(NC(C)=O)cc1)C(=O)c1cc(-c2ccccc2Cl)nc2ccccc12 | -6.0 | 1.3% | -4.6% | 14.6µM* | ? | ?
COc1cccc(CNC(=O)[C@@H]2CCCN2C(=O)[C@@H]2CCCN2)c1 | 9.4 | . | 16.1% | -15.6% | 0.9% | 17.7%
COc1cc(OC)c(C(=O)N(CCc2ccccc2)Cc2ccccc2)cc1OC | -18.7 | 5.8% | -1.9% | ? | ? | 4.8%
CCCCn1nnnc1C(c1cc2ccccc2o1)N1CCN(CCN(C)C)CC1 (configuration not stated) | -4.7 | . | -0.5% | 20.6µM* | ? | ?
C=CCc1cc(Cl)ccc1OCCOCCNC(C)CC (configuration not stated) | -78.0* | -2.0% | ? | ? | ? | 16.4µM*
O=C(Nc1ccccc1F)C(Cc1ccccc1)N1Cc2ccccc2C1=O (configuration not stated) | . | . | . | -15.6% | -4.7% | .
Cn1c(/C=N/Nc2nc3ccccc3[nH]2)nc2ccccc21 | 7.5 | -5.5% | ? | 29.1µM* | ? | -29.6%
Cc1ccc(C(=O)CCNc2ccc(F)c(Cl)c2)o1 | -24.1 | -4.8% | 10.2% | 16.4µM* | 16.4µM* | 12.8%
O=C(Nc1ccccc1)Nc1ccc(Oc2cccnc2)nc1 | -6.5 | -18.5% | -9.6% | 16.4µM* | ? | -24.4%
Cc1ccc(S(=O)(=O)N2CCC(=O)N(C(COCc3ccc(Cl)cc3Cl)Cc3ccccc3)CC2)cc1 (configuration not stated) | -2.7 | 2.7% | 7.3% | ? | ? | 7.4%
